From PubChem BioAssay
Calls of active or inactive are those of the source.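 Rule for the calls, unless noted: active = inhibition of the reporter signal at or above 50%; inactive = inhibition below 50%.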

Tests used:
[1] = inhibitors of TNFa-induced NFkB p65 translocation, primary screen, imaging, HUVEC, MLSMR starter and 10KST1 sets (AID 438;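 active = inhibition above 20% together with a positive visual image hit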;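 note: compound added about 3h40 before a 20 min TNFalpha stimulation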;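 for inhibition: signal is the nuclear over cytoplasmic p65 intensity ratio per well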); conditions: HUVEC TNFa-induced p65 nuclear translocation; cell count: measured here: nuclei count (cytotoxicity indicator), at 2.08 µM; inhibition: at 2 µM, stronger effect = higher value, 0% TNFa-plus-vehicle, 100% no-TNFa wells
[2] = inhibitors of mutant huntingtin aggregation, primary screen, imaging, exon1htt(103Q)mCFP cells, high-content imaging (AID 483;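 active = visual image review flags a hit and inhibition of aggregation exceeds 20%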;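 note: compound exposure lasted 3 days before fixation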;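 for nuclei count: percent of the per-plate median nuclei count of sample wells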); conditions: exon1htt(103Q)mCFP cell line, aggregate imaging, at 2 µM; inhibition of aggregation: stronger effect = higher value; nuclei count: measured here: cell count, toxicity
[3] = inhibitors of E-selectin induction by TNFa, primary screen, imaging, HUVEC, immunofluorescence, MLSMR starter and 10KST1 sets (AID 487;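 active = visually confirmed hit in the image check and inhibition above 20%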;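 for inhibition: signal is fraction of cell area covered by stained E-selectin grains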;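 for nuclei count: 100% = median nuclei count of all wells on the same plate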); conditions: HUVEC TNFalpha-induced E-selectin immunofluorescence imaging, at 2 µM; inhibition: stronger effect = higher value; nuclei count: measured here: cell number, toxicity
[4] = target: Voltage-gated potassium channel subunit beta-2 (Rattus norvegicus) (UniProt P62483); assay: KvBeta enzyme negative modulators, primary screen, biochemical, NADPH fluorescence (AID 622;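 active = fluorescence slope higher than the sample average by over 3 SD, cut at about -0.22 in these data, passing the limit was not always enough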;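 note: slope of raw intensity against log time taken from 70 to 1610 s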); conditions: recombinant KvBeta, 4-cyanobenzaldehyde reduction, at 10 µM, stronger effect = higher value
[5] = target: Voltage-gated potassium channel subunit beta-2 (Rattus norvegicus) (UniProt P62483); assay: KvBeta positive modulators, primary screen, biochemical, NADPH fluorescence (AID 623;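 active = NADPH fluorescence slope more negative than the mean of all samples by about 3 SD, 99.7% confidence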;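 note: fluorescence intensity change per second fitted from 20 to 320 s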); conditions: Recombinant KvBeta, NADPH fluorescence decrease slope, 10 min; at 10 µM; stronger effect = lower value
[6] = target: Alpha-2C adrenergic receptor (Homo sapiens) (UniProt P18825); assay: modulators of alpha2C/GIRK thallium flux, primary screen, cell-based, HEK293 alpha2C/GIRK1/2 (AID 624;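 active = fluorescence slope after compound addition differing from the mean of all screened samples at 99.7% confidence, in either direction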;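 note: slope of fluorescence ratio to pre-addition baseline per second over 15 to 24 s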); conditions: thallium flux BTC fluorescence, at 10 µM, actives lie on both sides
[7] = inhibitors of Sendai virus-induced IRF3 signaling, primary screen, TLR/RLR signaling modifier project, cell-based, Sendai virus stimulus, luciferase, 10K MLSCN set (AID 602276;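 active = inhibition at or above 50% at 10 µM; inactive = inhibition below 50%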;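 note: firefly luciferase from ISG56 promoter only with Renilla not read in this screen; 0% = Sendai virus plus DMSO and 100% = medium plus DMSO without virus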); conditions: HEK293 RL24 IRF3 luciferase reporter, at 10 µM, stronger effect = higher value
[8] = inhibitors of poly I:C-induced TLR3 signaling, primary screen, cell-based, poly I:C stimulus, luciferase, 10K MLSCN set (AID 602277); conditions: HEK293-TLR3 RL24 IRF3 luciferase reporter, at 10 µM, stronger effect = higher value

Alpha-2C adrenergic receptor (Homo sapiens), sequence (P18825 whole entry, looked up): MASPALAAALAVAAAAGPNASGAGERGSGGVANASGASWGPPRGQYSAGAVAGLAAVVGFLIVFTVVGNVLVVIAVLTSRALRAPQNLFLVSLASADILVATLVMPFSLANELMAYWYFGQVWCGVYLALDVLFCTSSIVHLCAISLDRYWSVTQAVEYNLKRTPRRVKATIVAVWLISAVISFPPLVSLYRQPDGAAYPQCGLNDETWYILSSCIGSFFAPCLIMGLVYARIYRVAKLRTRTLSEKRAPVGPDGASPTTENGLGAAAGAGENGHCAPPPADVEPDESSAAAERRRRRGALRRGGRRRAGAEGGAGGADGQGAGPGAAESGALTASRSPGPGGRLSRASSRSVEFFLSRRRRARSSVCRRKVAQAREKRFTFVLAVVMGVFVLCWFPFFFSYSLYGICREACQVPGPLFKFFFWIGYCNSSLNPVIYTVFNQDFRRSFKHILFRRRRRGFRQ
Voltage-gated potassium channel subunit beta-2 (Rattus norvegicus), sequence (P62483 whole entry, looked up): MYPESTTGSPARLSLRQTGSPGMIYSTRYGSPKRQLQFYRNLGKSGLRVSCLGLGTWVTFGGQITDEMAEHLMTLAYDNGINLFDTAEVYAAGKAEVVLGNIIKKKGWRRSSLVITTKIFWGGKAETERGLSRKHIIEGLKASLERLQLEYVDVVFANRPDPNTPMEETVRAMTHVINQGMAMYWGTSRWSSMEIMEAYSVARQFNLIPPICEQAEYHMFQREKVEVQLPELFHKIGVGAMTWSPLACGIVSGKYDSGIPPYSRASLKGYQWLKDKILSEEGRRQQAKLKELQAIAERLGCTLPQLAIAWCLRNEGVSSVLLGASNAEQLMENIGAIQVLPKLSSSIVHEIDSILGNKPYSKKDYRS

| Structure (SMILES) | cell count [1] | inhibition [1] | inhibition of aggregation [2] | nuclei count [2] | inhibition [3] | nuclei count [3] | fluorescence slope [4] | NADPH fluorescence slope [5] | slope [6] | inhibition [7] | inhibition [8] |
| --- | --- | --- | --- | --- | --- | --- | --- | --- | --- | --- | --- |
| CCCc1cc(C(=O)Nc2ccccc2C(=O)OC)no1 | 864 | 5.5% (inactive) | 4.8% (inactive) | 92.4% | -50.4% (inactive) | 111% | -0.629 (inactive) | -3.3e-06 (inactive) | 0.0059 (inactive) | -14.6% (inactive) | -14.1% (inactive) |
| NS(=O)(=O)c1ccc(NC(=O)N[C@@H](Cc2ccccc2)C(=O)O)cc1 | 292 | -0.8% (inactive) | 5.2% (inactive) | 104% | 16.6% (inactive) | 99.7% | -0.485 (inactive) | -4.3e-05 (inactive) | 0.00476 (inactive) | 10.6% (inactive) | 16.6% (inactive) |
| Clc1c(CSc2nc3ccccc3o2)nc2sccn12 | 651 | 7.3% (inactive) | 7.5% (inactive) | 99.8% | -149% (inactive) | 89.3% | -0.507 (inactive) | -4.4e-05 (inactive) | 0.00562 (inactive) | -56.6% (inactive) | -207% (inactive) |
| CCN(CC)S(=O)(=O)c1ccc(C(=O)N2CCN=C2SCc2cccnc2)cc1 | 213 | -3.9% (inactive) | -5.6% (inactive) | 99.7% | -32.1% (inactive) | 122% | -0.587 (inactive) | -1.9e-05 (inactive) | 0.0061 (inactive) | -1.95% (inactive) | 9.81% (inactive) |
| COc1ccccc1CC(NC(C)=O)C(=O)NC1CCN(c2nnnn2-c2ccccc2)CC1 (stereo not given) | 761 | -5.5% (inactive) | -29.5% (inactive) | 63.6% | -19.7% (inactive) | 117% | -0.624 (inactive) | 1.1e-06 (inactive) | 0.00623 (inactive) | -1.4% (inactive) | 16.9% (inactive) |
| COc1ccc(S(=O)(=O)N(CCN2CCOCC2)Cc2cc(OC)ccc2OC)cc1 | 426 | 8.5% (inactive) | -25.8% (inactive) | 102% | -100% (inactive) | 113% | -0.582 (inactive) | -1.5e-06 (inactive) | 0.00508 (inactive) | 17.2% (inactive) | 33.5% (inactive) |
| COc1ccc(NC(=O)c2ccco2)cc1NC(=O)c1cccs1 | 400 | 3.8% (inactive) | 4.3% (inactive) | 95.9% | 13.8% (inactive) | 92.8% | -0.421 (inactive) | 2.6e-05 (inactive) | 0.00585 (inactive) | -10.6% (inactive) | -14.2% (inactive) |
| Cc1nc(-c2cccc(-c3noc(C)n3)c2)no1 | 341 | 2.2% (inactive) | -8.5% (inactive) | 105% | 11.4% (inactive) | 108% | -0.473 (inactive) | -4.9e-05 (inactive) | 0.00665 (inactive) | -12.8% (inactive) | -3.56% (inactive) |
| Cc1ccc2c(c1)C(N1CCCC1=O)CC(c1ccco1)N2 (stereo not given) | 343 | 0% (inactive) | 14.5% (inactive) | 94.2% | -7.7% (inactive) | 106% | -0.407 (inactive) | 3.1e-05 (inactive) | 0.00529 (inactive) | -30.3% (inactive) | 98.9% (active) |
| CCn1cc(C(=O)NCC2CCCO2)c(=O)c2cc(S(=O)(=O)N(C)C)ccc21 (stereo not given) | 767 | -2.4% (inactive) | -9.8% (inactive) | 105% | -50.6% (inactive) | 117% | -0.465 (inactive) | -8.2e-05 (inactive) | 0.00671 (inactive) | -12.7% (inactive) | 1.32% (inactive) |
| COC(=O)c1nc(N)sc1-c1ccccc1 | 592 | 7.2% (inactive) | 9.3% (inactive) | 99.9% | 4.8% (inactive) | 101% | -0.352 (inactive) | 2.3e-05 (inactive) | 0.00535 (inactive) | 11.7% (inactive) | 37.7% (inactive) |
| COc1ccc(S(=O)(=O)NCC(=O)N(CC(=O)NCC2CCCO2)c2ccccc2C)cc1 (stereo not given) | 251 | 2.2% (inactive) | -8.4% (inactive) | 106% | -22.6% (inactive) | 96.9% | -0.399 (inactive) | -6.5e-06 (inactive) | 0.00632 (inactive) | 19.2% (inactive) | 18.4% (inactive) |
| COc1ccc2[nH]c(=O)c(CN(Cc3cccs3)Cc3nnnn3C(C)(C)C)cc2c1 | 713 | 29.2% (inactive) | 1.1% (inactive) | 111% | 12.5% (inactive) | 88.8% | -0.417 (inactive) | -3.6e-05 (inactive) | 0.00579 (inactive) | 10% (inactive) | 7.17% (inactive) |
| CCCCn1c(SCC(=O)NCc2ccccc2)nc2ccc(N3CCOCC3)cc2c1=O | 372 | 4.3% (inactive) | 10.3% (inactive) | 89% | -28% (inactive) | 110% | -0.351 (inactive) | 2.2e-06 (inactive) | 0.00561 (inactive) | -6.72% (inactive) | 5.47% (inactive) |
| CCC1CCCCN1S(=O)(=O)c1ccc(C(=O)Nc2nnc(-c3ccccc3Cl)o2)cc1 (stereo not given) | 322 | 5.2% (inactive) | -1.5% (inactive) | 107% | -52.8% (inactive) | 108% | -0.511 (inactive) | -3.2e-05 (inactive) | 0.00627 (inactive) | 18.8% (inactive) | 16.9% (inactive) |
| CCn1c(CNc2ccc(OC)cc2)nnc1SCC(=O)c1ccc(OC)cc1 | 544 | -16.9% (inactive) | 1.8% (inactive) | 100% | -101% (inactive) | 107% | -0.502 (inactive) | 7.7e-06 (inactive) | 0.00516 (inactive) | 10% (inactive) | 14.7% (inactive) |
| COc1ccc(OC)c(C(=O)c2ccc(C(=O)O)cc2)c1 | 415 | 10.6% (inactive) | -5.3% (inactive) | 100% | -71.4% (inactive) | 110% | -0.508 (inactive) | -2.9e-05 (inactive) | 0.00489 (inactive) | 16.7% (inactive) | 18.4% (inactive) |
| CNC(=O)CSc1nnc(-c2cccc(S(=O)(=O)N3CCOCC3)c2)n1-c1ccc(F)cc1 | 474 | 7.2% (inactive) | 13.2% (inactive) | 104% | -18.5% (inactive) | 106% | -0.376 (inactive) | -6.4e-05 (inactive) | 0.00569 (inactive) | 6.45% (inactive) | 26% (inactive) |
| Cc1nnc(SCCn2c(N3CCC(Cc4ccccc4)CC3)nc3c2c(=O)[nH]c(=O)n3C)s1 | 432 | -1.1% (inactive) | -91.9% (inactive) | 79.6% | -2.5% (inactive) | 104% | -0.54 (inactive) | 3.5e-06 (inactive) | 0.00468 (inactive) | 1.88% (inactive) | 20.9% (inactive) |
| CCOc1ccccc1N(C(=O)c1ccco1)C(C(=O)NC1CCCC1)c1cccnc1 (stereo not given) | 634 | -9.3% (inactive) | 12.2% (inactive) | 79.6% | 10% (inactive) | 116% | -0.563 (inactive) | 2.3e-05 (inactive) | 0.00563 (inactive) | -2.81% (inactive) | 13.5% (inactive) |
| COc1ccc2[nH]c(=O)c(CN(CCO)S(=O)(=O)c3ccc4c(c3)OCCO4)cc2c1 | 539 | -7.5% (inactive) | 7.9% (inactive) | 105% | 24.9% (inactive) | 98.9% | -0.555 (inactive) | -5.3e-05 (inactive) | 0.00253 (inactive) | 9.42% (inactive) | 11.8% (inactive) |
| Cc1[nH]c2c(C)cccc2c(=O)c1Br | 440 | 6.7% (inactive) | 12.7% (inactive) | 106% | 30.1% (inactive) | 85.5% | -0.584 (inactive) | -7.5e-05 (inactive) | 0.0031 (inactive) | 14.8% (inactive) | 7.69% (inactive) |
| Cc1ccc2c(c1)c1c3n2CC(=C2C(=O)OC(C)(C)OC2=O)NC3CCC1 (stereo not given) | 613 | -10.5% (inactive) | -5.4% (inactive) | 10.9% | -142% (inactive) | 139% | -0.589 (inactive) | -1.7e-05 (inactive) | 0.00226 (inactive) | 16.6% (inactive) | 1.44% (inactive) |
| Cn1c(SCC(=O)Nc2ccc(F)cc2)nnc1-c1cccnc1 | 660 | -1.1% (inactive) | 5.2% (inactive) | 90.3% | -57.8% (inactive) | 110% | -0.578 (inactive) | -4.7e-05 (inactive) | 0.00652 (inactive) | -0.187% (inactive) | 21.7% (inactive) |
| Cc1ccc2c(c1)sc1ncc(NC(=O)c3ccccc3)c(=O)n12 | 324 | 2.1% (inactive) | -14.3% (inactive) | 100% | -27.5% (inactive) | 110% | -0.58 (inactive) | 6.2e-06 (inactive) | 0.0047 (inactive) | -16.1% (inactive) | -38.4% (inactive) |
